Bioassay records (PubChem)
FUS suppressor: FUS proteinopathy suppression in yeast; S. cerevisiae FUS-expressing, growth rescue, OD600, 24 h; Potency, µM (top dose mostly 76.6 µM), actives largely listed as activators; 390,000 tested, 0.24% active;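 also: potency is read from the fitted curve at half-maximal effect; plate controls were DMSO vehicle for no effect and reference control for full effect; nearly all actives have a fitted effect of over 55% in size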
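Compound concentration series was pinned onto galactose-induced FUS-expressing yeast seeded at OD 0.005. Plates sat 24hr at 30C; absorbance at 600 nm gave growth. DMSO served as background control.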
aSyn rescue: rescues yeast growth from alpha-synuclein toxicity; Yeast expressing alpha-synuclein, growth rescue, BacTiter-Glo, 24 h; Potency, µM (titrated, usually from 46.1 µM), for the others: top-dose growth rescue (activation), hits mostly activators; 370,000 tested, 0.14% active; also: potency is read from the fitted curve at half-maximal effect; % of control where 0% means no effect; nearly all actives have a fitted effect of over 65% in size
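Screening used galactose-induced yeast with toxic alpha-synuclein levels, exposed to compound for 24 hr at 30 deg C. Cell growth, read with BacTiter-Glo luminescence, gave the measured signal.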
Abeta yeast res: restores growth of yeast expressing A-beta42 peptide. yeast expressing A-beta42, growth rescue, OD600, 48 h; response scale: 0% DMSO, 100% iron-clioquinol control. Potency, µM (series often up to 46.1 µM), usual class: activators. 410,000 tested, 0.063% active. AID 1347071; also: potency is read from the fitted curve at half-maximal effect; nearly all actives have a fitted effect of over 55% in size
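Yeast growth medium received pinned compounds, then yeast cells expressing toxic A-beta were added; plates incubated at 30 C for 48 hr. Growth read as absorbance at 600 nm, normalized to DMSO and equimolar FeCl3 plus clioquinol controls.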
mIDH1 inhibitor: inhibitors of human mutant IDH1 R132H. O75874. 390,000 tested, 0.093% active. Potency, µM (titrated, usually from 76.6 µM), for the others: at the highest dose activity change, negative = inhibition, hits mostly inhibitors. IDH1-R132H enzyme, NADPH consumption, diaphorase/resazurin fluorescence; also: potency is read from the fitted curve at half-maximal effect; % is scaled to controls: 0 for no effect and ±100 for the full control effect; nearly all actives have a fitted effect of over 65% in size
Target sequence (O75874 whole entry R132H, stated change not applied): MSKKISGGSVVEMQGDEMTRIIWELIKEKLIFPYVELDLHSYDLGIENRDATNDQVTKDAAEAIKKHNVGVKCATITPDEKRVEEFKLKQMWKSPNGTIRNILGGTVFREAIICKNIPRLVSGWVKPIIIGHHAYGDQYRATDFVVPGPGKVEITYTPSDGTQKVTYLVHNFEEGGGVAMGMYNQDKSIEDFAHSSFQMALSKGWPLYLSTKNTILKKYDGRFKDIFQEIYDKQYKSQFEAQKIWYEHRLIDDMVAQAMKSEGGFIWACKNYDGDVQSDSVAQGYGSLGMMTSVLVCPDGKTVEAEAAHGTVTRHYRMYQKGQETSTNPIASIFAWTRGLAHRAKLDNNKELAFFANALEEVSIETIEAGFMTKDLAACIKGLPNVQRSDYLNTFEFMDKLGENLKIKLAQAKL
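IDH1-R132H (0.5 ug/mL dispensed) in pH 7.5 Tris buffer was preincubated 30 min with compound, then given a substrate mix of 0.016 mM NADPH and 2 mM alpha-KG for 80 min at room temperature; remaining NADPH was read by diaphorase/resazurin fluorescence.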
TDP-43 yeast inh: TDP-43 toxicity inhibition in yeast. AID 652104. TDP-43 expressing yeast growth rescue, BacTiter-Glo, 24 h. Potency, µM (doses to about 46.1 µM), without a hit: at the top dose growth rescue (activation), most hits filed as activators. 410,000 tested, 1.8% active; also: potency is read from the fitted curve at half-maximal effect; % of control where 0% means no effect; nearly all actives have a fitted effect of over 50% in size
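Growth rescue of TDP-43-toxic yeast measured as ATP luminescence (BacTiter-Glo). Cells grown to mid-log in raffinose, induced in galactose at OD600=0.02, exposed to compound 24 hr at 30 deg C.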
LDHA block: blocks human lactate dehydrogenase A; purified LDHA, NADH/diaphorase-resazurin fluorescence; hits give low values; activity change, % (values are at about 110 or 230 µM); 480,000 tested, 0.15% active; in the data active = activity change below about -30%; inconclusive = mostly about -25% to -30%;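 also: plate controls were DMSO wells for no effect and wells without enzyme for full effect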
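Human LDH5 (2 nM) was incubated with 0.06 mM NADH and 0.2 mM pyruvate for 5 min at room temperature in Tris pH 7.4. Remaining NADH was coupled through diaphorase/resazurin, and resorufin fluorescence was read at 0 and 20 min.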
An asterisk follows results filed as active; i = inactive; ? = inconclusive; / = not tested or not shown; ! = not active in a repeat; [ ] = dose if it differs, or a comment. Rows were chosen to be rich in hits. Some 2% of all compounds tested hit in one or more screens of this group. Unless noted, calls follow the shape of the dose curve; as a rule, active = well fitted curve in the direction sought with a large enough effect; inconclusive = small, poorly fitted or top-dose-only effect, or another doubt; inactive = no such curve, though single readings can be large; an effect the other way counts as inactive or inconclusive.

SMILES | FUS suppressor | aSyn rescue | Abeta yeast res | mIDH1 inhibitor | TDP-43 yeast inh | LDHA block
COC(=O)c1ccc(OCC2c3cc(OC)c(OC)cc3CCN2C(=O)Cc2ccccc2)cc1 (configuration not stated) | ? | 1% | i | 0% | 20µM* | -3
FC(F)(F)c1cc(Cl)c2n[nH]c(=S)n2c1 | / | / | / | / | / | -20
NC(=O)[C@@H]1CC2(CC(c3cccc(NC(=O)COc4ccc(Cl)cc4)c3)=NO2)CN1C(=O)COc1ccc(Cl)cc1 (some centres not stated) | 18µM* | 1% | i | 13% | -22% | 1
O=C(N1CCC(n2nc(-c3ccccc3)oc2=O)CC1)C1(c2ccc(Cl)cc2)CC1 | ? | ? | / | -7% | 22µM* | -6
O=C(NCC1CCCO1)C(c1cccs1)N(Cc1cccs1)C(=O)c1ccc(-c2ccccc2)[nH]1 (configuration not stated) | 35µM* | -4% | i | 4% | 9% | 3
COc1ccc(-c2cc(=Nc3ccc(C(=O)O)cc3)c3cc(C)ccc3o2)cc1 | i | 11% | i | 0% | 18µM* | -3
CCCN(CCC)c1ccc(NS(=O)(=O)c2ccc(C(C)=O)cc2)cc1C(=O)O | / | / | / | / | / | -1
O=C(CS(=O)(=O)c1nc(-c2ccc(Cl)cc2)cn1-c1ccccc1)Nc1cccc(Cl)c1 | ? | / | i | 0% | ? | -7
COc1ccccc1N1CCN(C(=O)c2ccc3c(Cl)c4c(nc3c2)CCCC4)CC1 | ? | 1% | i | 14% | 20µM* | 2
COc1cccc(-c2cccc(-c3nc(C(=O)NCc4ccc5c(c4)OCO5)cc4c3[C@H](CCO)N(S(=O)C(C)(C)C)C4)c2)c1 (some centres not stated) | 20µM* | -53% | i | / | -19% | 2
C(=N\Nc1nncc2ccccc12)/c1ccccc1 | i | 6% | i | -4% | 22µM* | 1
O=C(NCCc1ccccc1)c1cccc2c(-c3cccnc3)coc12 | ? | 1% | i | / | ? | -5
Cc1c(C(=O)NNC(=O)Nc2ccc([N+](=O)[O-])cc2)oc2ccccc12 | i | 2% | i | -18% | -13% | -44*
c1ccc(OCCCN2CCC(c3nc4ccccc4s3)CC2)cc1 | / | / | / | / | / | -14
O=C(c1ccc(F)cc1)C(CN1CCOCC1)c1ccccc1 (configuration not stated) | / | 5% | i | 5% | 18µM* | 0
Cc1ccc(C(=O)/C=C/c2cccc3ccccc23)cc1[N+](=O)[O-] | / | / | / | / | / | -23
CCOc1ccccc1C(=O)Nc1c(NCc2ccccc2)c2ccccc2oc1=O | / | / | / | / | / | 13
O=C1C2C(c3ccccc3)C=CC(c3ccccc3)C2C(=O)N1CCO (configuration not stated) | i | 23% | i | 4% | -2% | 0
COc1ccc(CNC(=O)CCCN2C(=O)CSc3c2c(C)nn3-c2ccccc2)c(OC)c1 | i | / | i | 10% | ? | -2
N#C/C(=C\c1ccc(-c2ccccc2C(=O)O)o1)c1nc2ccccc2[nH]1 | i | -5% | i | 7% | 22µM*! | -4
Oc1c(Cl)cc(Cl)cc1/C=N/Nc1ncc(Br)cn1 | i | 1µM* | i | -9% | -1% | -4
Cc1ccc(-c2n[nH]c(=O)c3ccccc23)cc1S(N)(=O)=O | i | -1% | i | 7% | -14% | -30*!
c1ccc2oc(-c3csc(NCC4CCCO4)n3)cc2c1 (configuration not stated) | i | -2% | i | 11% | 11µM* | -1
Cc1cc2oc(=O)cc(CN(C)CCOc3ccccc3F)c2cc1Cl | / | / | / | / | / | -1
CCOC(=O)Nc1nc(-c2ccc(Cl)cc2Cl)cs1 | / | -37% | i | -1% | 11µM* | -2
SMILES | FUS suppressor | aSyn rescue | Abeta yeast res | mIDH1 inhibitor | TDP-43 yeast inh | LDHA block
COc1cc(C#N)ccc1OC(=O)c1oc2ccccc2c1C | / | / | / | / | / | 10
O=C(c1ccc(-c2cccc([N+](=O)[O-])c2)o1)N1CCN(c2ccc([N+](=O)[O-])cc2)CC1 | i | 1% | i | -2% | -8% | -9
Nc1ccc(N=Nc2ccccc2O)c(N)c1 | i | -8% | i | 5% | 22% | 11
CCCN(CC(=O)Nc1cc(Cl)cc(Cl)c1)CC(=O)Nc1ccc(F)c(F)c1F | i | 3% | ? | 5% | 28µM* | 7
CN(C)C(CNC(=O)c1cc(=O)c2cc(Cl)ccc2o1)c1cccs1 (configuration not stated) | / | / | / | / | / | 1
O=C(CCl)N(CCc1ccccc1)Cc1cccs1 | / | / | / | / | / | 9
Cc1sc(NC(=O)c2ccco2)c(C(c2cccnc2)N2CCN(c3ccc(F)cc3)CC2)c1C (configuration not stated) | ? | ? | i | -16% | 25µM* | -8
O=C(C[C@H]1C/C=C\CC[C@H](Cc2ccc(F)cc2)C(=O)O[C@@H](c2ccccc2)CNC1=O)N[C@@H](CO)Cc1ccccc1 | i | 3% | i | -3% | 21% | -14
Cc1ccn2c(C=O)c(-c3ccc(F)cc3)c(C=O)c2c1 | i | -8% | i | -10% | 20µM* | 2
Cc1ccc(Cc2cc(C)ncc2C)c(C)c1 | / | / | / | / | / | 10
O=C(COc1ccc(Cl)cc1)NCCSCc1cccc(Cl)c1 | i | 18% | i | 7% | 16µM* | -6
CN(Cc1ccccc1F)c1ccc(S(N)(=O)=O)cn1 | / | / | / | / | / | 0
Cc1ccc2[nH]c3c(c2c1)CCCC3NCC12CC3CC(CC(C3)C1)C2 (configuration not stated) | / | / | / | / | / | 1
COc1ccc2cc(S(=O)(=O)c3ccc(C(C)C)cc3)c(=O)oc2c1 | / | / | / | / | / | 2
COc1cc(CC(=O)NC2CCS(=O)(=O)C2)cc(OC)c1OC (configuration not stated) | / | / | / | / | / | 1
Cc1cccc(NC(=O)Nc2nnc([C@@H]3C[C@H](O)[C@@H](CO)O3)s2)c1 | i | 0% | i | / | 20% | -14
Cc1ccccc1OCC(=O)NNC(=S)NC(=O)c1ccco1 | i | ? | ? | 4% | 7.1µM* | -8
COc1ccc(-c2cc(C(=O)N3CCN(c4ccccc4OC)CC3)no2)cc1 | i | -6% | i | -3% | -12% | -3
CCCc1cc(C(=O)Cc2ccc(F)cc2)c(O)cc1O | i | -50% | i | 6% | ? | 1
S=C(Nc1ccccc1)Nc1nccs1 | i | -25% | ? | -8% | 13µM* | -2
CCOC(=O)N1CCN(C(=O)C[C@H]2C[C@@]3(C(=O)OC)C(=C[C@H](C(C)C)O[C@@H]3C3CC3)N(CCC3=CCCCC3)C2=O)CC1 | 13µM* | / | / | / | / | /
Cc1cccc(CNCc2ccco2)c1 | / | / | / | / | / | -8
COc1ccc2c(c1)c(C(C(=O)O)N1CCN(CCC#N)CC1)cn2CC(=O)O (configuration not stated) | / | / | / | / | / | -2
